The values below come from PubChem BioAssay (NCI).

Where “and” joins values, the source holds several entries; their conditions need not be identical. Equal values may be shown once. This is part of a sample that, as a whole, favours compounds with a hit. Of some 83,000 tested, about 20% had one in any assay.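 Compound tested at a single concentration for 48 hours in 96-well plates; a percent growth value below 10 was scored as active.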 Calls of active or inactive are those of the source.

The test system of this experiment is HL-60(TB) leukemia. As to the kind of experiment: NCI-60 one-dose screen, 48 h (100 = growth as untreated, 0 = no growth, -100 = all killed). Particulars: 10 µM unless noted.
Regarding `CN1CCN(C(=O)c2ccc(NC(=O)Nc3ccc(-c4nc(N5CCOCC5)c5cccn5n4)cc3)cc2)CC1`, the growth is 7.69% (active).

As to `Cc1c(C)c(N2C(=O)C=CC2=O)c(C)c(C)c1N1C(=O)C=CC1=O`, the growth is 57.5% (inactive).

For `Nc1ncnc2c1c(-c1ccc(Oc3ccccc3)cc1)nn2C[C@H]1SSC[C@@H]1O`, the growth was -22.5% (active).

As for `CCn1c(SCC(=O)c2ccc(Br)cc2)nnc1-c1ccncc1`, the growth is 103% (inactive).

`CCOc1ccc2nc(-c3cccc(OCC(=O)NC(C)C)c3)nc(Nc3ccc(-c4cn[nH]c4)cc3)c2c1`: the growth is 2.3% (active).

Regarding `N#CC1=C(N)Oc2c(ccc3ccccc23)C1c1ccc([N+](=O)[O-])cc1` (stereo not given), the growth was 69.9% (inactive).

On to `Cc1ccccc1/C=C/C(=O)c1cccc(OCCCOc2cccc(C(=O)/C=C/c3ccccc3C)c2)c1`, for which the growth is 78.2% [3 µM] (inactive).

In the case of `Nc1nc(N)c2cc(S(=O)(=O)c3ccccc3)ccc2n1`, the growth was 23.2% (inactive) and 20.7% (inactive).

For `N#C/C(=C/c1cc([N+](=O)[O-])ccc1Cl)C(N)=O`, the growth was 91.7% (inactive).

`CCOC(=O)c1sc2ncnc(Nc3ccc4c(cnn4C(=O)Nc4ccc(C)c(Cl)c4)c3)c2c1C`: the growth is 95.3% (inactive).

For the compound `Cc1c2c(cc3c1[nH]c1ccccc13)C=NCC2`, the growth was 93.3% (inactive).

Take `CS(=O)CC(=N\O)/C(CS(C)=O)=N\O` (stereo not given): the growth was 101% (inactive).

As to `COc1ccc2[nH]cc(-c3nc(-c4c[nH]c5ccncc45)cs3)c2c1`, the growth is 3.64% (active).

On to `COC(=O)c1ccc2[nH]c(O)c(C(=Nc3ccc(N(C)C(=O)CN4CCN(C)CC4)cc3)c3ccc(C)cc3)c2c1`, for which the growth is -55.7% (active).

Take `Brc1ccc(-n2cc(-c3nn[nH]n3)c(-c3cccs3)n2)cc1`: the growth was 104% (inactive).

On to `CCOc1ccc2cc(-c3nn(CC4CCN(C)CC4)c4ncnc(N)c34)ccc2c1`, for which the growth was 96.7% (inactive) and 54.3% (inactive).

As for `CC1(C)S(=O)(=O)OCCOS1(=O)=O`, the growth is 95.6% (inactive).

On to `N#Cc1c(N)nc2c(nnn2-c2cccc(C(F)(F)F)c2)c1N`, for which the growth was 95.2% (inactive).

On to `O=C(/C=C/c1ccc(C(F)(F)F)cc1)c1ccc(Nc2nc(NCCO)nc(N3CCOCC3)n2)cc1`, for which the growth was 15.4% (inactive).

As to `COc1ccc(Nc2ncccc2C(=O)NCc2cn(Cc3cccc(Oc4ccccc4)c3)nn2)cc1`, the growth is 32.1% (inactive).

Turning to `O=C1Nc2ccc(Br)cc2/C1=N/c1nc(-c2ccccc2)cs1`, the growth was 73.1% (inactive).

Regarding `COc1nccnn1`, the growth was 185% (inactive).

Turning to `COc1ccc(-c2nc3sc(-c4ccccc4)c(-c4ccccc4)n3c2/C=C/C(=O)c2ccccn2)cc1`, the growth was 50.5% (inactive).

On to `COc1ccc(-c2n[nH]nc2-c2cc(OC)c3c(c2OC)OCO3)cc1`, for which the growth was -23.2% (active).

`C/C=C(\C)C(C(=O)NC1CCCCC1)N(C(=O)C1CCc2cc(F)ccc2O1)c1ccc(Cl)cc1` (stereo not given): the growth was 97.8% (inactive).

`COc1ccc(-c2cc3ccc(N(C)C)cc3nc2N)c(F)c1`: the growth was -15.4% (active).

Consider `CN(C)c1ccc(/C=N/NC(=O)COc2cc(=O)n(C)c3ccccc23)cc1`, for which the growth is 98.5% (inactive).

Turning to `CCCCCCCCCCCCCCCCCCOc1ccccc1CC(=O)OCCC[N+](C)(C)C`, the growth was 9.1% (active).

For the compound `O=C(Oc1cccc(OC(=O)c2ccccc2)c1)c1ccccc1`, the growth is 73% (inactive) and 114% (inactive).

With `O=C(O)CNS(=O)(=O)c1ccc(OCCOc2ccc(S(=O)(=O)NCC(=O)O)cc2)cc1`, the growth is 98.7% (inactive).

With `CCN1C(=O)N(CC)C2Nn3c(s/c(=C4\C(=O)N(C)c5ccccc54)c3=O)=NC21` (stereo not given), the growth is 21.1% (inactive).

As to `C=CCn1c(C)nc2cc(Nc3nc(Nc4ccc5nc(C)n(CC=C)c5c4)c4ccccc4n3)ccc21`, the growth is -52% (active).

As to `CCCCCCCCCCCCCCNc1nc(CO)ncc1-c1ccc(C(F)(F)F)cc1`, the growth was 99.1% (inactive).

With `CC1(C)Cc2c(cn(Cc3ccccc3)c2-c2ccccc2)-c2oncc21`, the growth was 85.7% (inactive).

Consider `CC(C)OC1OC(OC(C)C)C(OC(C)C)OC1OC(C)C` (stereo not given), for which the growth was 87.2% (inactive).

As for `COc1c(B(O)O)cccc1-c1nc2ccc3n[nH]c(F)c3c2c2c1CCCC2`, the growth is 20% (inactive).

As for `CN1CCN(Cn2nc(-c3cc(Cl)cc(Cl)c3Cl)n(/N=C/c3ccc(Cl)cc3)c2=S)CC1`, the growth was -38.6% (active).

For the compound `CCOC(=O)c1cc(C(=O)c2ccc(OC)c(OC)c2)n2ccc(-c3ccccn3)cc12`, the growth was 110% (inactive).

As to `COc1ccc(-c2nn(-c3cccc(Cl)c3)cc2C=C(C#N)C#N)cc1`, the growth was -36.7% (active).

On to `COc1cc(OC)cc(C2=C3CC[C@@H]4[C@H](CC[C@]5(C)C(=O)CC[C@@H]45)C3=CC3C(O)c4cccnc4N4C(=O)COC234)c1` (stereo not given in full), for which the growth was 98% (inactive).
